In PubChem BioAssay (Tox21):
Results filed as inconclusive are left out. Calls of active or inactive are those of the source. Calls come from the whole dose curve; as a rule, active = well fitted curve in the direction sought with a large enough effect in the repeat runs; inconclusive = weak or mixed curves; inactive = no such curve, though single readings can be large; an effect the other way counts as inactive or inconclusive.

Assay: A CellTox Green Cytotoxicity Assay to monitor cytotoxicity in HepG2 cells - 40 hour (AID 1224879); note: nearly all actives have a fitted effect of over 40% in size; note: potency is the fitted concentration of half-maximal effect
Conditions: CellTox Green fluorescence; series mostly up to 76.8 µM; cytotoxicity increase: at the top concentration
How it was run: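 Using 1536-well format, dye-containing HepG2 suspension was seeded, allowed 5 h at 37 C/5% CO2, dosed by pintool with compounds, positive and negative controls, and imaged for fluorescence across 40 h.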
% is set by controls: 0 for no effect and ±100 for the full control effect.

| Compound | cytotoxicity increase | Potency |
| --- | --- | --- |
| BrCCCCCCBr | -0.0567% (inactive) | – |
| Nc1cnn(-c2ccccc2)c(=O)c1Cl | -12.2% (inactive) | – |
| Fc1cc(Br)ccc1CBr | -19.8% [at 35.3 µM] (inactive) | – |
| Nc1cc2c3c(c1)C(c1ccccc1)=N[C@@H](NC(=O)c1cccnc1)C(=O)N3CC2 | -14.8% (inactive) | – |
| O=[N+]([O-])c1cc(Cl)c(Cl)c(Cl)c1 | 6.09% (inactive) | – |
| CCCSC(=O)N(CCC)CCC | -12.6% (inactive) | – |
| Cc1cc(C)c(C(=O)P(=O)(C(=O)c2c(C)cc(C)cc2C)c2ccccc2)c(C)c1 | -4.78% (inactive) | – |
| Cc1coc2c1CCC(C)C2 (stereo not given) | 14.3% (inactive) | – |
| CC(N)=S | -4.89% (inactive) | – |
| CCN(CC)CCOC(=O)C(C)(c1ccccc1)c1ccccc1 | 28.3% [at 35.3 µM] (inactive) | – |
| O=C1c2ccccc2C(=O)c2ccccc21 | 18.9% [at 15.8 µM] (inactive) | – |
| CCCCC(=O)Cl | -1.27% (inactive) | – |
| CCC(=O)C(CCN(C)C)(c1ccccc1)c1ccccc1 | 13.4% [at 35.3 µM] (inactive) | – |
| c1cc2c(c(N3CCNCC3)c1)OCCO2 | -22.6% [at 35.3 µM] (inactive) | – |
| CCCSC(=O)Cl | 12.5% (inactive) | – |
| N#CC(CCc1ccc(Cl)cc1)(Cn1cncn1)c1ccccc1 (stereo not given) | – | 24.5 µM (active) |
| ClC(Cl)Br | 4.43% (inactive) | – |

| Compound | cytotoxicity increase | Potency |
| --- | --- | --- |
| C(CCOCC1CO1)COCC1CO1 (stereo not given) | -14.2% (inactive) | – |
| OC(c1ccccc1)(c1ccccc1)C1CCNCC1 | 0.0333% [at 35.3 µM] (inactive) | – |
| CCN(CC)C(=O)[C@@H]1C=C2c3cccc4[nH]cc(c34)C[C@H]2N(C)C1 | 22.9% [at 200 µM] (inactive) | – |
| NC(=S)C(N)=S | -1.16% (inactive) | – |
| CNC(=O)O/N=C(\C)SC | -11% (inactive) | – |
| N#CCBr | -9.54% (inactive) | – |
| CCCCCCI | -11.7% (inactive) | – |
| CS(=O)(=O)c1cc(C(F)(F)F)ccc1C(=O)c1cnoc1C1CC1 | -15.7% (inactive) | – |
| C[C@]1(O)CC[C@H]2[C@@H]3CCC4=CC(=O)CC[C@]4(C)[C@@]3(F)[C@@H](O)C[C@@]21C | 12% (inactive) | – |
| O=C(Oc1ccc(Br)cc1)N1CCN2CCC1CC2 | -2.92% (inactive) | – |
| COc1cc2c(cc1OC)[C@@]13CCN4CC5=CCO[C@H]6CC(=O)N2[C@H]1[C@H]6[C@H]5C[C@H]43 | -8.02% (inactive) | – |
| CCCCCCBr | -19.2% (inactive) | – |
| CCN(CC)C(C)C(=O)c1ccccc1 (stereo not given) | 3.02% [at 35.3 µM] (inactive) | – |
| O=NN1CCCCC1 | -0.219% (inactive) | – |
| CN(N=O)C(N)=O | -1.25% (inactive) | – |
| OCCSCSCCO | -0.758% (inactive) | – |
| CCCCOC(=O)[C@@H](C)Oc1ccc(Oc2ccc(C#N)cc2F)cc1 | -2.71% (inactive) | – |

Assay: qHTS RealTime-Glo MT Cell Viability Assay in HEK293 cells - 0 hour (AID 1224880); note: top concentration of the series differs between compounds; nearly all actives have a fitted effect of over 45% in size
Conditions: RealTime-Glo luminescence; series mostly up to 76.8 µM; activity change, negative = cytotoxicity: at the top concentration
How it was run: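 Viable HEK293 cells reduce a cell-permeant prosubstrate; the product diffuses out and is consumed by NanoLuc in the medium to give light. Compounds went in after a 5 h incubation and plates were read over the treatment course.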

| Compound | activity change, negative = cytotoxicity |
| --- | --- |
| BrCCCCCCBr | -23.1% (inactive) |
| Nc1cnn(-c2ccccc2)c(=O)c1Cl | 2.44% (inactive) |
| Fc1cc(Br)ccc1CBr | 2.68% [at 35.3 µM] (inactive) |
| Nc1cc2c3c(c1)C(c1ccccc1)=N[C@@H](NC(=O)c1cccnc1)C(=O)N3CC2 | -21.5% (inactive) |
| O=[N+]([O-])c1cc(Cl)c(Cl)c(Cl)c1 | 19% (inactive) |
| CCCSC(=O)N(CCC)CCC | 22.8% (inactive) |
| Cc1cc(C)c(C(=O)P(=O)(C(=O)c2c(C)cc(C)cc2C)c2ccccc2)c(C)c1 | -3.25% (inactive) |
| CC(Oc1ccc(Oc2ncc(C(F)(F)F)cc2Cl)cc1)C(=O)O (stereo not given) | -0.717% (inactive) |
| Cc1coc2c1CCC(C)C2 (stereo not given) | -1.83% (inactive) |
| CC(N)=S | 0.345% (inactive) |
| CCN(CC)CCOC(=O)C(C)(c1ccccc1)c1ccccc1 | 5.02% [at 35.3 µM] (inactive) |
| O=C1c2ccccc2C(=O)c2ccccc21 | 1.83% [at 15.8 µM] (inactive) |
| CCCCC(=O)Cl | -1.85% (inactive) |
| CCC(=O)C(CCN(C)C)(c1ccccc1)c1ccccc1 | 1.15% [at 35.3 µM] (inactive) |
| c1cc2c(c(N3CCNCC3)c1)OCCO2 | -3.09% [at 35.3 µM] (inactive) |
| CCCSC(=O)Cl | 3.87% (inactive) |
| N#CC(CCc1ccc(Cl)cc1)(Cn1cncn1)c1ccccc1 (stereo not given) | -26.5% (inactive) |
| CCOC(=O)NC(=S)Nc1ccccc1NC(=S)NC(=O)OCC | -1.9% (inactive) |

| Compound | activity change, negative = cytotoxicity |
| --- | --- |
| ClC(Cl)Br | 4.02% (inactive) |
| C(CCOCC1CO1)COCC1CO1 (stereo not given) | 5.27% (inactive) |
| OC(c1ccccc1)(c1ccccc1)C1CCNCC1 | 12.9% [at 35.3 µM] (inactive) |
| CCN(CC)C(=O)[C@@H]1C=C2c3cccc4[nH]cc(c34)C[C@H]2N(C)C1 | -3.45% [at 200 µM] (inactive) |
| NC(=S)C(N)=S | 14.6% (inactive) |
| CNC(=O)O/N=C(\C)SC | 2.31% (inactive) |
| N#CCBr | 9.58% (inactive) |
| CCCCCCI | -11.6% (inactive) |
| CC(CC(C#N)(c1ccccc1)c1ccccc1)N(C)C (stereo not given) | 13.5% (inactive) |
| CS(=O)(=O)c1cc(C(F)(F)F)ccc1C(=O)c1cnoc1C1CC1 | -21.8% (inactive) |
| O=C(Oc1ccc(Br)cc1)N1CCN2CCC1CC2 | 2.46% (inactive) |
| COc1cc2c(cc1OC)[C@@]13CCN4CC5=CCO[C@H]6CC(=O)N2[C@H]1[C@H]6[C@H]5C[C@H]43 | 2.13% (inactive) |
| CCCCCCBr | 0.207% (inactive) |
| CCN(CC)C(C)C(=O)c1ccccc1 (stereo not given) | 7.69% [at 35.3 µM] (inactive) |
| O=NN1CCCCC1 | -8.9% (inactive) |
| CN(N=O)C(N)=O | -9.86% (inactive) |
| OCCSCSCCO | -5.48% (inactive) |
| CCCCOC(=O)[C@@H](C)Oc1ccc(Oc2ccc(C#N)cc2F)cc1 | -1.44% (inactive) |
